How the values were obtained:
Assay in all cases: PBM binding z-score (relative to random genomic background probes); higher = stronger binding; sequences stand for … in GC…GCGATTGACAGCGTAGAATGAAGG
[1] = system: RARb homodimer (NR concentration 270 nM)
Outline: (§1)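 Binding buffer was PBS pH 7.4 with 2% milk, 0.02% Triton X-100, 1 mM DTT, 0.2 mg/mL BSA and 0.4 mg/ml salmon testes DNA. In it, ligand-free nuclear receptor dimers were incubated 1 h on custom Agilent 4×180K protein-binding microarrays carrying double-stranded probes. Antibodies against each partner (one per run) detected binding, and z-scores were calculated against random background probes after regression normalization of scanned fluorescence.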

[2] = system: RARg:RXRa (NR concentration 270 nM, RXRa partner concentration 90 nM)
Outline: as §1

[3] = system: RARg homodimer (NR concentration 270 nM)
Outline: as §1

[4] = system: RXRa DBDmut IVT, anti-RXR (DBD mutation: RXRa K156A/R161A, NR concentration 90 nM)
Outline: as §1

[5] = system: RXRa homodimer (NR concentration 180 nM)
Outline: as §1

[6] = system: THRa:RXRa (NR concentration 90 nM, RXRa partner concentration 90 nM)
Outline: as §1

[7] = system: THRa homodimer (NR concentration 90 nM)
Outline: as §1

[8] = system: VDR homodimer (NR concentration 270 nM)
Outline: as §1

Sequence	PBM binding z-score [1]	PBM binding z-score [2]	PBM binding z-score [3]	PBM binding z-score [4]	PBM binding z-score [5]	PBM binding z-score [6]	PBM binding z-score [7]	PBM binding z-score [8]
AGTCAAAGTTCACTGGGTAACGTAAGATTCAGCT	3.82	5.43	5.94	4.4	4.47	1.92	-0.189	4.09
GCTGCTTGGTCAACTGATGGTCAGCTAAAGCTCG	0.641	0.828	0.795	0.0652	-0.182	-0.283	-0.699	-1.25
CTACCAAGGTGAACAAGGTCGTAGATTACTATTC	1.98	2	1.6	0.741	2.24	3.24	1.88	1.72
CCTACTGGGCCATTCACAGGTCATTGATCATATG	2.72	2.69	1.66	0.46	1.34	2.01	0.728	1.17
ACTAGCAGGGCAAGGGTCACTCAAGATTAGTCCG	3.73	4.34	3.78	0.379	4.53	2.73	-0.1	1.17
ATCTCTAGTTAAGACTCAGTTCAGTGAAGAACGC	0.624	0.145	0.575	0.575	0.126	0.594	0.6	1.67
ATCGAAAAGTCGTGAGGTGAGTATACAGAAAGGC	0.17	0.561	0.564	-0.691	0.466	1.68	1.14	-0.0663
ACTTACGGTTCAACGAGGTTATAGCACGCGTATA	1.54	2.25	1.14	3.49	3.22	3.06	0.878	5.32
CTCGACAGGTCGGTTGAGGTGAGTATACGGATAA	0.715	0.769	0.825	-0.127	0.289	4.41	1.11	0.012
ACTATTAGTTGAGACGAGGGCAACCAATAGGTTG	1.29	0.956	0.987	0.665	0.753	2.89	0.217	0.676
CGTGAAAGTTCAACTAAGGTAACGTAAAGCACGC	4.13	5.55	6.12	4.76	4.3	5.32	1.64	3.71
CCGACTAGGGCAAAGGTTACCATACTCAGTACGA	2.48	3.78	2.11	0.743	4.2	2.14	-0.117	0.229
CGAACTAGGTCATCCAGGACAGGGAATACATTGA	2.82	3.79	4.29	2.17	2.65	3.52	1.93	1.73
TCTTGTAGATAAAGCAGGTTAAGAAAGCCTGAGT	0.29	0.138	0.0703	0.785	0.499	0.47	-0.334	0.374
CAAACTAGGTGAAGGTCAAAGTCGGTTTGTGCCA	3.92	4.07	4.37	1.5	4.34	3.14	0.696	2.23
CCTGCTAGGTCAATGGTCACCTAAAGCAGCTCGC	3.18	3.72	4.05	2.07	2.43	2.78	1.32	0.427
CCTCGGAAGACAGAAGGTCAGAGCTGTCCGCTTT	3.01	2.34	2.32	0.101	1.83	1.56	-0.133	0.00286
CCTACAGGGCCAAAAAGGTCATTGATGCCGATAA	4.52	4.75	4.56	1.26	5.08	3.21	0.419	3.43
CTTACTGGGCCAAGGTCATTGATCAGTCAAAGCA	3.49	4	3.2	2.11	3.65	3.43	2.31	3.76

Sequence	PBM binding z-score [1]	PBM binding z-score [2]	PBM binding z-score [3]	PBM binding z-score [4]	PBM binding z-score [5]	PBM binding z-score [6]	PBM binding z-score [7]	PBM binding z-score [8]
ATCTCTAGGTATAAGTTCAGTGAATCCCGAGGAT	1.42	1.17	1.31	0.993	0.674	0.824	0.567	2.79
TGCCAAAGTTCAAAGGTAACGTAAGTATCCACAC	3.8	6.37	6.18	4.65	7.16	3.44	-0.0439	5.01
GTACCAAGGTGATTAGGTCGTTGATGAGTAGGCG	1.06	0.806	0.66	0.0245	0.805	1.49	1.03	0.631
ATCTCTAGGTAAAGTTGAGTGAAAGATCGATAGA	-0.112	0.406	0.593	-0.00419	0.495	0.689	-0.246	0.103
CGAACTAGGTCATCCAGTACAGTGAATACATTGA	3.05	3.9	4.84	2.61	2.78	3.04	1.43	2.24
CGAACTAGGTCATCCAGGACAGTGAGTACATTGA	3.03	4.04	5.08	2.58	3.02	3.65	2.14	4.1
AGTCAAAGTTCACTAGGAAACGTAAGATTCAGCT	3.48	4.86	5.62	3.98	3.71	1.3	-0.55	3.64
CCTATTTGGTCAGGAGGTCACACACCGGATATGA	4.24	5.12	4.67	1.25	5.03	3.54	2.66	2.61
ATATGTAGGTTACATACGGGTCATTCAGGCTATG	2.71	4.44	2.41	0.906	3.48	2.73	0.593	2.29
GCATATAGGTAATACCAGGTGAAAGTCCGATTGT	0.327	0.203	0.193	0.247	0.369	3.99	0.748	-0.0397
GCTGCTAGGTCAGGTTGGCCAGCTAACGGGTACG	2.23	2.48	3.46	-0.0229	0.917	1.46	0.0199	0.0457
CCTTCTGGGCCAAAAAGGTCATTGATGCCGATAA	4.2	4.63	4.26	1.29	4.8	2.87	0.411	2.86
GCTGCTAGGACAACTGATGGTCAGCTAAAGCTCG	0.137	-0.166	0.37	-0.0279	-0.722	0.434	-0.447	-1.49
TAGCCTCGGTCATGCGGGCCAGTATAGTGTCGGC	1.58	1.57	2.52	-1.04	-0.228	-0.135	-0.62	-0.697
TCGAGTAGGTTAACAATGGGGCATTCAGCTTTCT	0.737	1.49	0.51	0.509	0.809	0.284	-0.587	-0.182
CACACTAGGTCACCGGAAGGTCAAAGTCCGCATG	5.83	8.21	7.39	2.24	6.53	4.79	3.54	3.61
CGTCCAAGGTCAAAGGCCAGTGAAGAGATGACGG	4.03	6.17	6.72	3.33	6.48	3.82	1.82	3.32
TCTTGTAGATCAAGAGGAGGTTAAGAAAGATCGA	0.486	0.616	0.204	0.251	0.72	0.611	-0.142	-0.158
ACAGACAGGTGATGAAGGTAATTCAGGCTATCAT	-0.0158	0.139	0.241	-0.19	0.13	0.514	0.165	-0.369

Sequence	PBM binding z-score [1]	PBM binding z-score [2]	PBM binding z-score [3]	PBM binding z-score [4]	PBM binding z-score [5]	PBM binding z-score [6]	PBM binding z-score [7]	PBM binding z-score [8]
GCTCGGAGGACAAGGTCATAGCTTTGTCCGTAGA	3.41	4.23	3.99	1.8	4.34	3.56	2.14	2.26
GTACCAAGGTGAATAGGTCGGTGATGAGTAGGCG	1.58	1.83	1.21	-0.398	1.14	1.57	0.522	0.177
GCTGCTAGGTCAGCTTGGTCAGCTAACGGGTACG	2.8	2.8	3.88	0.514	1.1	1.73	0.547	-0.161
ATCTCTGGGTAAAGATAGTTCAGTGAATGCAAAT	1.1	0.61	0.989	-0.0472	0.123	0.544	-0.18	0.45
CAAACTAGGTCAAGGTCAAAATCGGTTTGTGCCA	4.77	5.74	6.36	2.64	5.55	4.32	3.13	3.88
CCTAGGAGGCCAATCTGGGTCACTCAAGGCTTGA	2.69	1.66	2.12	-0.07	1.19	4.21	0.462	0.0459
CCTACTGGGCCACAGGTCATTGATTCCAATGCTC	2.48	2.14	1.94	0.14	2.23	1.54	0.651	1.13
AGAATGAGGTTAAGATCAGGGGAACAGAATACAT	1.37	2.14	1.59	1.58	2.52	2.8	1.34	0.727
TCTCGGAGGACACGAAGGTCAGAGCGTTCCAGAG	3.79	3.32	3.84	0.548	1.94	2.99	0.835	1.2
TCTCGGAGGACACGAAATGTCAGAGCTCGACATC	1.04	0.897	1.7	0.78	0.302	1.54	0.334	-0.342
GCTTATAGATCAAGGTTAAGAAAGACTAAGCTAA	0.33	0.377	0.552	0.345	0.835	1.32	0.0443	-0.265
GGAACGAGGGCATTCGAGTTGATAGGATGGCGAT	0.729	1.11	1.28	3.32	0.734	3.21	-0.299	2.9
TTACCAAGGCGAAGGTCGTTGATCCCTCTGTAGA	0.804	0.317	0.0659	0.0625	1.13	1	0.0881	0.564
TAGCCTAGGTCATGGGCCACTATACCACGCGAAC	3.27	4.38	4.64	0.641	3.72	3.14	1.57	0.754
AGTCAAAGTACACTAGGTAACGTAAGATTCAGCT	0.288	0.245	0.909	1.11	0.318	0.479	-0.0974	0.127
AGTATGAGGTTATTAAGATCAGGGAATTGCGGTC	1.18	1.27	1.09	2.07	1.53	2.27	1.05	1.41
ACTAGTTGGTCAGCTGAGGTCACACATAATTCGG	4.45	4.1	4.13	1.13	3.93	4.88	5.2	3.19
TTACCAAGGTGAGCTGAGGTCGTAGATCCAACTC	1.66	1.5	1.13	-0.577	1.72	4.78	1.9	0.82
